# Results: PubChem BioAssay AID686978 (National Center for Advancing Translational Sciences (NCATS), 2013)
# “And” between values parts separate entries of the source, which are not always exact repeats. Equal entries are not always repeated. The whole screen tested about 420,000 compounds, of which about 64,000 (15%) were called active. About 27% were inconclusive and are not listed. Shown is part of a subset that was picked to be rich in actives. A number with no mark means an inactive call. The call rests on the fitted dose curve; in most records, active means well fitted inhibition curve with a large enough effect; inconclusive means small, poorly fitted or top-dose-only effect; inactive means flat fitted curve, though single readings scatter.
# Experiment: qHTS for Inhibitors of human tyrosyl-DNA phosphodiesterase 1 (TDP1): qHTS in cells in absence of CPT; further: nearly all actives have a fitted effect of over 55% in size
# Conditions: DT40 Tdp1-/- hTDP1 cells, no CPT, ATP luminescence, 48 h; series mostly up to 46.2 µM; activity change, negative = growth inhibition: at the top concentration
# Source text: Human tyrosyl-DNA phosphodiesterase 1 (TDP1) is a novel repair gene, and we propose to use it as a new target for anticancer drug development. TDP1 is not an essential protein, but under treatment with topoisomerase I poison (camptothecin: CPT), TDP1 works as a critical factor for cell survival. To directly identify novel TDP1 inhibitors active in a cellular environment, we have knocked-out the Tdp1 gene in chicken DT40 cells (Tdp1-/-) and generated a complemented counterpart cells that contains a stable transfection of the human TDP1 gene (Tdp1-/-;hTDP1 cells). For the primary screen, Tdp1-/-;hTDP1 cells will be exposed to small molecules in the presence or absence of CPT, and their growth kinetics will be evaluated after 48 hours by measuring ATP activity. […] The hit compounds will then be evaluated in the presence or absence of CPT using Tdp1-/- cells. […] In tertiary assays, biochemical gel-based assays will be used to assess whether the hit compounds specifically target TDP1.
# To this end, we have screened this cell line against the MLSMR in two primary screens. In one screen we add CPT and in the other we screen in the absence of CPT; this AID represents the screen where CPT was absent.
# NIH Chemical Genomics Center [NCGC]
# NIH Molecular Libraries Probe Centers Network [MLPCN]
# Assay Submitter (PI): Yves Pommier, NCI
# DT40-hTDP1 cells without 20 nM Camptothecin (add 20 microL of DMSO in 1 L of cell culture medium) were dispensed at 400 cells/5microL/well in tissue culture treated 1536-well white wall/solid bottom assay plates (Greiner Bio-One North America, NC, U.S.A.) using a Multidrop Combi 8 channel dispenser (Thermo Fisher, Waltham, MA, USA). 23 nL compounds and controls were transferred using the pin tool (Kalypsys, San Diego, CA, USA) to the assay plates. The assay plates were then incubated at 37 masculineC for a minimum 48 hr. Three microL of Cell Titer Glo solution was added to the plates and incubated at RT in dark for 30 min. Luminescence was read using ViewLux (Perkin Elmer) with 1 sec exposure slow speed, high gain and 2x binning.
# On the % scale 0 is the no-effect control and ±100 the full control effect; potency means the concentration at half of the fitted maximal effect.
Compound,"activity change, negative = growth inhibition",Potency
COc1cc(OC)cc(C2(C#N)CCN(C)CC2)c1,6.77%,–
CC(C)c1ccc(OCC(=O)N2CCN(C)CC2)c(Br)c1,-11.2%,–
CCC(C)(O)C(=O)OC1C(=O)OC2CC3C(C)=CC(=O)C(O)C3(C)C3C4(O)OCC23C1C(C)C4O (stereo unspecified),–,0.13 µM (active)
COC(=O)C1=C(c2ccccc2)C[C@@H]2CC[C@H]1N2C(=O)NCc1ccco1,-23.1%,–
O=C(NCC1=C(c2ccc3ccccc3c2)C[C@@H]2CC[C@H]1N2Cc1ccco1)c1cccs1,–,23.1 µM (active)
COc1ccc(CNC(=O)c2cc3c(-c4ccccc4F)nn(C)c3s2)c(OC)c1,–,6.51 µM (active)
COc1ccc(-n2c(O)c(C(C)=Nc3ccc4c(c3)CCC4)c(=O)[nH]c2=O)cc1,-28.5%,–
c1ccc(C(CN2CCCCC2)c2ccccc2)cc1,–,inactive
CCOC(=O)C(O)(c1ccc(N=Cc2ccccc2O)c(C)c1)C(F)(F)F (stereo unspecified),26.3%,–
CCOP(=O)(OCC)C(Cc1ccccc1)N=C(c1ccccc1)c1ccccc1 (stereo unspecified),–,14.6 µM (active)
CC(=O)OC1C2CCC3C1(CC(O)[C@@]1(O)[C@@H](CC(O)C1(C)C)[C@]3(C)O)C[C@@]2(C)O (stereo partly specified),0.989%,–
O=C(Nc1ccc(Cl)cc1C(=O)c1ccccc1)c1cc(Cl)cc(Cl)c1,-8.13%,–
CN1C2CC3CC1C(O3)C2O (stereo unspecified),1.96%,–
CN(C)CC1Oc2ccccc2OC1(O)c1ccccc1 (stereo unspecified),–,2.06 µM (active)
CC(=NC1CCN(Cc2ccccc2)CC1)c1c(O)n(C)c(=O)n(C)c1=O,-7.85%,–
CC(=O)c1ccc(OC(NC(=O)Cc2ccccc2)C(Cl)(Cl)Cl)cc1 (stereo unspecified),-0.844%,–
CN(C(=O)CSc1nc2ccc(NC(=O)COc3ccccc3)cc2s1)c1ccccc1,–,11.6 µM (active)
CC(=O)Cc1ccc(OC(C)C)cc1,-10.7%,–
COc1ccccc1-n1c(O)c(C=NC2CC2)c(=O)[nH]c1=O,5.7%,–
CC1=CC(=Cc2sc3ccccc3[n+]2C)C=C(C)O1,–,0.0164 µM (active)
COc1ccc(NC(=O)N2CCC3(CC2)OCCO3)c(OC)c1,7.95%,–
CCN(Cc1ccccc1)S(=O)(=O)c1ccc2c(c1)CCCN2C(C)=O,–,18.4 µM (active)
CN(C)C(=O)Oc1ccc(OCc2cccc[n+]2C)cc1,-16.6%,–
ClCCN(CCCl)c1ccc(C=Nc2ccc(/C=C/c3ccnc4ccccc34)cc2)cc1,–,11.2 µM (active)

Compound,"activity change, negative = growth inhibition",Potency
Cc1ccc(-c2nc3ccccc3c(=O)n2-c2ccc(Br)cn2)cc1,-24.3%,–
O=C1/C(=C\c2ccc3c(c2)OCO3)N2CCC1CC2,-4.48%,–
NCC(O)c1ccc(O)cc1 (stereo unspecified),–,inactive
COC(=O)C1=C(c2c(C)noc2C)C[C@@H]2CC[C@H]1N2C(=O)NCc1ccc2c(c1)OCO2,-20.5%,–
CC[N+](CC)(CC)CCCCCCCCCC[N+](CC)(CC)CC,-1.16%,–
CCCOC(=O)C1C2c3ccccc3C(c3ccccc32)C1C(=O)O (stereo unspecified),-12.7%,–
O=c1c2ccccc2nc(-c2ccc(Cl)cc2Cl)n1-c1ccncc1,-23.2%,–
Fc1ccc(C(OCCN2CCN(C/C=C\c3ccccc3)CC2)c2ccc(F)cc2)cc1,–,6.68 µM (active)
COc1cccc(-c2nc3ccc(N4CCN(C)CC4)cc3[nH]2)c1,-7.07%,–
O=c1[nH]c(=O)n(CCc2ccc(F)cc2)c(O)c1/C=N/N1CCCCC1,-14.5%,–
NC(=O)Cn1cc(C(=O)c2ccccc2F)c2ccccc21,-2.85%,–
CN1CCN(/N=C/c2c[nH]c3ccccc23)CC1,2.07%,–
O=[N+]([O-])c1cnc2ccc3ccccc3c2c1,-17.9%,–
O=c1oc2ccccc2c(O)c1C(c1ccccc1O)c1c(O)c2ccccc2oc1=O,-17.6% [at 9.04 µM],–
CCN(N=Nc1nonc1OC)c1nonc1OC,-6.66%,–
O=C1C2(Cl)C3(Cl)C4(Cl)C(Cl)(Cl)C5(Cl)C3(Cl)C1(Cl)C5(Cl)C24Cl (stereo unspecified),–,16.4 µM (active)
O=C1NCN(c2ccccc2)C12CCN(C(c1cccs1)c1nnnn1C1CCCCC1)CC2 (stereo unspecified),–,16.4 µM (active)
COc1cccc(OC)c1C(=O)NC(=S)N1C[C@H]2C[C@H](C1)c1cccc(=O)n1C2,0.63%,–
COC(=O)C1=C(c2ccc(F)cc2F)C[C@@H]2CC[C@H]1N2C(=O)NC1CC1,-26.6%,–
CC(=C1C(=O)c2ccccc2C1=O)N1CCN(CCN=Cc2c(O)n(C)c(=O)n(C)c2=O)CC1,-1.66%,–
CC(C)c1ccc(OCC(=O)N2CCCN(C)CC2)cc1,4.45%,–
C[C@]12CCC3C(CC[C@H]4[C@H](O)[C@H](O)CC[C@]34C)C1CCC2=O (stereo partly specified),–,13 µM (active)
O=C(Nc1cccc2ccccc12)N1CCC2(CC1)OCCO2,-2.38%,–
O=C1NC(=O)C(Cc2ccccc2)C(=O)N1,5.35%,–

Compound,"activity change, negative = growth inhibition",Potency
c1ccc(CCCCN2CCC(c3ccccc3)CC2)cc1,–,11.9 µM (active) and 18.4 µM (active)
CC[C@]1(O)C(=O)OCc2c1cc1n(c2=O)Cc2cc3ccccc3nc2-1,–,0.0211 µM (active)
C/C(=C\C=C/[C@@H](C)C(=O)O)[C@H]1CN[C@H](C(=O)O)[C@@H]1CC(=O)O,–,inactive
Cc1ccc(-n2c(O)c(C=NCC3CCCO3)c(=O)[nH]c2=O)c(C)c1 (stereo unspecified),-4.24%,–
CC(C)CN1CCN(Cc2ccccc2C(F)(F)F)CC1CCO (stereo unspecified),3.04%,–
O=C(N/N=C/c1c(O)n(Cc2ccccc2)c(=O)[nH]c1=O)c1ccccc1,-13.8%,–
COc1ccc(CCn2c(O)c(C=NC3CC3)c(=O)[nH]c2=O)cc1OC,-12.4%,–
COC(=O)C1=C(c2ccc(OCc3ccccc3)cc2)C[C@@H]2CC[C@H]1N2C(=O)NCc1cccc(F)c1,–,14.6 µM (active)
CC=C(C)C(=O)OC1CCN2CC=C(COC(=O)C(O)(C(C)OC)C(C)(C)O)C12 (stereo unspecified),1.67%,–
COc1ccc(C)cc1N(CC(=O)N1CCC(C)CC1)S(=O)(=O)c1ccc(C)cc1,–,13 µM (active)
O=C(c1ccccc1[N+](=O)[O-])N1CCC2(CC1)OCCO2,–,inactive
O=C(CCCn1c(=O)[nH]c2cc(Cl)ccc2c1=O)N1CCC2(CC1)OCCO2,-6.95%,–
O=c1c2ccccc2nc(CBr)n1-c1ccc(Cl)cc1,-21.6%,–
CN(C)C(=O)Oc1cc(=O)n2c3c(cccc13)CCC2,-22.8%,–
COC(=O)C1=C(c2ccccc2)C[C@@H]2CC[C@H]1N2C(=O)N1CCCCC1,–,6.51 µM (active)
COc1ccc(-c2cc(NC=O)c3ncc(-c4cc(OC)c(OC)c(OC)c4)n3c2)c(OC)c1,–,0.82 µM (active)
Cc1ccc(OC(=O)N(C)C[C@@H]2OCc3cnnn3CCCC(=O)N([C@H](C)CO)C[C@@H]2C)cc1,-20.5%,–
C=CCN1C(=O)NC(=O)/C(=C/c2ccc(OCC(=O)Nc3ccc(C)cc3)cc2)C1=O,9.3%,–
C[C@]12CCC3C(CC[C@H]4C[C@@H](O)CC[C@]34C)C1CC[C@@H]2O (stereo partly specified),4.7%,–
O=C(O)C1CSC(c2cccnc2)N1 (stereo unspecified),-11.6%,–
O=C(N/N=C/c1c(O)n(C2CC2)c(=S)[nH]c1=O)c1ccccc1,2.47%,–
Nc1ccc(Cc2ccc(N)c(Cl)c2)cc1Cl,-11%,–
C=Cn1ccnc1P(=S)(c1cc(N(CC)CC)ns1)c1nccn1C=C,-23%,–
CNC(=O)Nc1ccc(C(O)(C(=O)OC)C(F)(F)F)cc1 (stereo unspecified),-2.08%,–

Compound,"activity change, negative = growth inhibition",Potency
CC(=O)OC1C2(CC3N4C(=O)C5(CO)SSC4(CC31O)C(=O)N5C)OC(C)C(C)(C)C2=O (stereo unspecified),–,0.164 µM (active)
CN(C)C(=O)NC(O)C(Cl)(Cl)Cl (stereo unspecified),0.9%,–
CCCCn1c(=O)c(C(=O)Nc2ccccc2Cl)c(O)c2ccccc21,–,25.9 µM (active)
CNP1(NC)=Nc2nn(-c3ccccc3)c(N)c2C(c2ccccc2)=N1,-8.1%,–
C[C@]12CC[C@H](O)CC1=C([N+](=O)[O-])CC1C2CC[C@@]2(C)C1CC[C@@H]2O (stereo partly specified),-26.1%,–
CCCC(C)n1[nH]c(=O)c2c1NC(=O)CSC2c1ccc(OC)c(OC)c1 (stereo unspecified),-16.4%,–
COc1ccc(-n2nnnc2C(c2cccc3ccccc23)N2CCC(n3c(=O)[nH]c4ccccc43)CC2)cc1 (stereo unspecified),–,16.4 µM (active)
CN(C)C(=O)Oc1ccc(NC(=O)N2CCOCC2)cc1,15.6%,–
CCOC(=O)c1c(N)n(CCN2CCOCC2)c2nc3ccccc3nc12,-10.8%,–
COc1ccc(NC(=O)c2cn(CCC#N)nc2-c2ccc([N+](=O)[O-])cc2)cc1,2.67%,–
CCN1c2nc3c(C)cccn3c(=O)c2CC2(C(=O)N(C)C(=O)N(C)C2=O)C1C (stereo unspecified),-4.11%,–
CCc1ccccc1NC(=O)c1sc2nc3c(cc2c1N)CN(Cc1ccccc1)CC3,–,5.8 µM (active)
CC(C)N(CC#CCC1(O)c2ccccc2-c2ccccc21)C(C)C,-24.2%,–
c1ccc(CC2CCCCN2)cc1 (stereo unspecified),3.83%,–
COc1cc2c(cc1OC)[C@@H]1C(=O)c3ccc(O)c(CC=C(C)C)c3OC1CO2 (stereo partly specified),-17.4%,–
Cc1nc2ccc(N3CCN(C)CC3)cc2nc1C,4.91%,–
CC(C)(Cc1c[nH]c2ccc(Cl)cc12)NCCOc1ccccc1OCC1CC1,–,26.6 µM (active) and 5.17 µM (active)
COc1ccc(NC(=O)N2Cc3ccccc3-n3nncc3C2)cc1,-16.8%,–
CCOCCc1c(O)[nH]c(=S)[nH]c1=O,-9.37%,–
c1ccc(Cc2nn3c(Cn4cnc5ccccc54)nnc3s2)cc1,–,23.1 µM (active)
Cc1cccc(OP(=O)(Oc2cccc(C)c2)OC(c2ccccc2)C(F)(F)F)c1 (stereo unspecified),–,16.4 µM (active)
Cc1cccc2c(CCN)c[nH]c12,-20%,–
C#C[C@]1(O)CC[C@H]2[C@@H]3CCC4=C/C(=N/O)CC[C@@H]4[C@H]3CC[C@@]21CC,–,21.1 µM (active)
CCOC(=O)C1(c2ccccc2)CCN(CC(O)c2ccc(NC(C)=O)cc2)CC1 (stereo unspecified),-18.1%,–
